This is an account of results in PubChem BioAssay (NCATS).

Records with an inconclusive call do not appear. Calls of active or inactive are those of the source. Unless noted, calls follow the shape of the dose curve; as a rule, active = well fitted curve in the direction sought with a large enough effect; inconclusive = small, poorly fitted or top-dose-only effect, or another doubt; inactive = no such curve, though single readings can be large; an effect the other way counts as inactive or inconclusive.

A short description of assay [1]: S16 Schwann cell PMP22 intronic element firefly luciferase assay (AID 624032). Also: nearly all actives have a fitted effect of over 30% in size. In a few lines: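 Rat S16 Schwann cells stably carrying a PMP22 intronic element-driven Fluc reporter were seeded overnight, then exposed to compounds for 24 h at 37 °C. Luminescence was normalized to PTC124 (positive control) and DMSO (0% activity).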
A short description of assay [2]: S16 Schwann cell PMP22 intronic element beta-lactamase assay (AID 624044; calls by dose curve; also: nearly all actives have a fitted effect of over 15% in size). The essentials:
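Beta-lactamase reporter under a PMP22 intronic regulatory element in stable S16 rat Schwann cells; 24 h compound exposure. 460 nm blue signal normalized between DMSO (0%) and potassium clavulanate, with 535 nm FRET tracking viability; curves classed by r2 and response.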

Assay [3] has as its system 3D7. Briefly: qHTS profiling for inhibitors of Plasmodium falciparum proliferation (AID 504749). Also: nearly all actives have a fitted effect of over 60% in size. Also: potency is read from the fitted curve at half-maximal effect. As to conditions: P. falciparum in erythrocytes, SYBR Green DNA, 72 h; series mostly up to 12.8 µM. The essentials:
(§1)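 Fluorescence of SYBR Green-bound parasite DNA, read at 485/535 nm, served as the growth measure. Infected erythrocytes were cultured with compound 72 h; artemisinin (0.29 uM) and DMSO wells defined the normalization range.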

The test system of assay [4] is 7G8. The description is as above. Conditions: P. falciparum in erythrocytes, SYBR Green DNA, 72 h; series mostly up to 12.8 µM. In a few lines: as §1
Assay [5] has as its system ATS95. The description is as above. Conditions: P. falciparum in erythrocytes, SYBR Green DNA, 72 h; series mostly up to 12.8 µM. The essentials: as §1
Assay [6] has as its system CP192. Described as above. As to conditions: P. falciparum in erythrocytes, SYBR Green DNA, 72 h; series mostly up to 28.7 µM. In a few lines:
as §1

The subject of assay [7] is CP194. The description is as above. Conditions: P. falciparum in erythrocytes, SYBR Green DNA, 72 h; series mostly up to 12.8 µM. The essentials:
as §1

The test system of assay [8] is CP203. Described as above. Conditions: P. falciparum in erythrocytes, SYBR Green DNA, 72 h; series mostly up to 12.8 µM. In a few lines: as §1
Assay [9] concerns CP215. The description is as above. As to conditions: P. falciparum in erythrocytes, SYBR Green DNA, 72 h; series mostly up to 28.7 µM. In a few lines:
as §1

The test system of assay [10] is CP260. The description is as above. As to conditions: P. falciparum in erythrocytes, SYBR Green DNA, 72 h; series mostly up to 12.8 µM. In a few lines:
as §1

For assay [11], the system named is CP266. The description is as above. Conditions: P. falciparum in erythrocytes, SYBR Green DNA, 72 h; series mostly up to 28.7 µM. In a few lines:
as §1

Assay [12] relates to CP268. The description is as above. As to conditions: P. falciparum in erythrocytes, SYBR Green DNA, 72 h; series mostly up to 12.8 µM. In a few lines: as §1
Assay [13] deals with CP297. Described as above. As to conditions: P. falciparum in erythrocytes, SYBR Green DNA, 72 h; series mostly up to 12.8 µM. In a few lines: as §1
Assay [14] has as its system DIV14. The description is as above. As to conditions: P. falciparum in erythrocytes, SYBR Green DNA, 72 h; series mostly up to 12.8 µM. The essentials: as §1
Assay [15] relates to DIV17. The assay is described as above. As to conditions: P. falciparum in erythrocytes, SYBR Green DNA, 72 h; series mostly up to 12.8 µM. In a few lines:
as §1

Assay [16] concerns GB4. The description is as above. Conditions: P. falciparum in erythrocytes, SYBR Green DNA, 72 h; series mostly up to 12.8 µM. The essentials: as §1
The subject of assay [17] is ICS. The description is as above. Conditions: P. falciparum in erythrocytes, SYBR Green DNA, 72 h; series mostly up to 12.8 µM. In a few lines: as §1
Assay [18] relates to PAD. The assay is described as above. As to conditions: P. falciparum in erythrocytes, SYBR Green DNA, 72 h; series mostly up to 12.8 µM. In a few lines:
as §1

Assay [19] has as its system TAB109. The assay is described as above. As to conditions: P. falciparum in erythrocytes, SYBR Green DNA, 72 h; series mostly up to 12.8 µM. The essentials:
as §1

The test system of assay [20] is W2. The assay is described as above. As to conditions: P. falciparum in erythrocytes, SYBR Green DNA, 72 h; series mostly up to 12.8 µM. In a few lines: as §1

On to `CC(=O)Nc1c(I)c(C(=O)N[C@H]2[C@@H](O)[C@H](O)[C@H](CO)O[C@@H]2O)c(I)c(N(C)C(C)=O)c1I`, for which the Potency entry in assay [1], in [3], in [4], in [5], in [6] and in assay [7] was “inactive” in each case. For the same compound, the Potency entry in assay [8], in [9], in [10], in assay [11], in assay [12] and in assay [13] was “inactive” throughout. In addition, the Potency result in assay [14], in assay [15], in [16], in assay [17], in assay [18] and in assay [19] was “inactive” throughout. Moreover, the Potency entry in assay [20] is “inactive”. Besides, in assay [2], the result was inactive.

As for `CCN1C(=O)N[C@@H](c2ccccc2)C1=O`, the Potency result in assay [1], in assay [3], in assay [4], in [6], in assay [7] and in assay [8] was “inactive” throughout. The Potency entry in [9], in [10], in assay [11], in assay [12], in [13] and in assay [14] was “inactive” throughout. Besides, the Potency result in [15], in [16], in [17], in [18], in assay [19] and in [20] was “inactive” each time. Also, in assay [2], the compound was classed as inactive.

As for `COCCc1ccc(OC[C@H](O)CNC(C)C)cc1`, the Potency result in assay [1], in assay [3], in assay [4], in [5], in assay [6] and in assay [7] was “inactive” throughout. Further, the Potency result in assay [8], in assay [9], in assay [10], in assay [11], in assay [12] and in [13] was “inactive” in each case. In addition, the Potency entry in assay [14], in assay [15], in [16], in assay [17], in assay [18] and in assay [19] was “inactive” each time. In addition, the Potency entry in [20] was “inactive”. In addition, the compound was called inactive in [2].

For `COc1ccccc1OC[C@H](O)COC(N)=O`, the Potency result in [1], in assay [3], in assay [4], in assay [5], in [6] and in [7] was “inactive” each time. The Potency entry in assay [8], in assay [9], in [10], in [11], in [12] and in [13] was “inactive” throughout. The Potency result in assay [14], in [15], in assay [16], in assay [17], in [18] and in assay [19] was “inactive” in each case. Further, the Potency result in assay [20] is “inactive”. In assay [2], the call was inactive.

On to `CCC[C@H]1C(=O)N2C(N(C)C)=Nc3ccc(C)cc3N2C1=O`, for which the Potency result in assay [1], in assay [3], in [4], in assay [5], in [6] and in [7] was “inactive” each time. For the same compound, the Potency result in [8], in assay [9], in assay [10], in assay [11], in [12] and in assay [13] was “inactive” in each case. Moreover, the Potency entry in assay [14], in assay [15], in assay [16], in assay [17], in [18] and in assay [19] was “inactive” in each case. Besides, in [20], the Potency result is “inactive”. For the same compound, the compound was classed as inactive in assay [2].

Regarding `O=C(O)/C=C\c1ccc(Cn2ccnc2)cc1`, the Potency entry in assay [1], in assay [3], in assay [4], in [5], in [6] and in [7] was “inactive” throughout. Besides, the Potency result in assay [8], in assay [9], in [10], in assay [12], in assay [13] and in assay [14] was “inactive” each time. Moreover, the Potency result in assay [15], in [16], in assay [17], in assay [18], in [19] and in assay [20] was “inactive” in each case. The outcome in [2] was inactive.

In the case of `CC1(C)S[C@@H]2[C@H](NC(=O)[C@H](C(=O)O)c3ccsc3)C(=O)N2[C@H]1C(=O)O`, the Potency result in assay [1], in assay [3], in [4], in [5], in [6] and in assay [7] was “inactive” throughout. In addition, the Potency entry in [8], in assay [9], in [11], in assay [12], in assay [14] and in assay [15] was “inactive” in each case. In addition, the Potency entry in [16], in assay [17], in assay [18], in [19] and in assay [20] was “inactive” each time. For the same compound, the result in assay [2] was inactive.

As to `COc1ccc(C[C@@H]2c3cc(OC)c(OC)cc3CC[N@+]2(C)CCC(=O)OCCCCCOC(=O)CC[N@@+]2(C)CCc3cc(OC)c(OC)cc3[C@H]2Cc2ccc(OC)c(OC)c2)cc1OC`, the outcome in assay [2] was inactive. Besides, the Potency result in assay [3], in [4], in [5], in [7], in assay [8] and in assay [9] was “inactive” throughout. Also, the Potency result in assay [10], in [11], in [12], in assay [13], in assay [14] and in assay [15] was “inactive” throughout. Also, the Potency result in assay [16], in assay [17], in [18], in assay [19] and in [20] was “inactive” in each case.

As to `CCCN[C@@H](C)C(=O)Nc1c(C)csc1C(=O)OC`, the compound was called inactive in assay [2]. Moreover, the Potency entry in assay [3], in assay [4], in assay [5], in [6], in assay [7] and in assay [8] was “inactive” each time. The Potency result in [9], in [10], in [11], in assay [12], in assay [13] and in assay [14] was “inactive” each time. The Potency result in [15], in assay [16], in assay [17], in [18], in assay [19] and in assay [20] was “inactive” in each case.

With `CCN(CC)CCC[C@H](C)Nc1ccnc2cc(Cl)ccc12`, in assay [1], the Potency entry was “inactive”. The compound was called inactive in [2]. The Potency in assay [3] was 0.158 µM (active); in assay [4], 1 µM (active); in assay [5], 10 µM (active); in assay [10], 3.98 µM (active); in assay [12] it was 4.26 µM (active); in assay [14], 1.69 µM (active). Further, the Potency in assay [15] is 3.79 µM (active); in [16], 1.51 µM (active); in assay [17], 3.98 µM (active); in assay [18], 3.55 µM (active); in [19], 3.55 µM (active); in assay [20], 6.01 µM (active).

For the compound `C[N+]1(C)CCC[C@@H](OC(=O)C(O)(c2ccccc2)c2ccccc2)C1`, the Potency entry in assay [1], in assay [3], in assay [4], in [5], in [7] and in [8] was “inactive” each time. For the same compound, the Potency entry in [10], in [11], in assay [12], in assay [13], in assay [14] and in assay [15] was “inactive” in each case. In addition, the Potency entry in [16], in [17], in assay [18], in assay [19] and in assay [20] was “inactive” each time. In addition, in assay [2], the outcome was inactive.
